For the first experiment, the target named is NDE1. The experiment can be described thus: pooled miR-30 sensor sort-seq; sequence = guide strand. The following applies: shRNA.
For the sequence TTAAACTTGAGCTGGGTCCTCG, the sensor-assay potency score (higher = more potent) was -0.477.

For TTCAGCTTCATATTCTCGGCTT, the sensor-assay potency score (higher = more potent) turned out to be 0.137.

Take TCTTCGAGAGACATGATCGTGG: the sensor-assay potency score (higher = more potent) was -0.394. TTGCTTGCTCCAGCTCTCTGAT returned a sensor-assay potency score (higher = more potent) of -1.21.

TTGATTTGGACAACCAGCGGCA had a sensor-assay potency score (higher = more potent) of -0.226. Consider TCTCTGAACAGATTCCAGGAGA, for which the sensor-assay potency score (higher = more potent) is -0.696. In the case of TTCAATTTGTTGCAGCTGCGTC, the sensor-assay potency score (higher = more potent) is -0.561. TCTGTTTGTAGGTCATCGCCAG had a sensor-assay potency score (higher = more potent) of -0.347. In the case of TTTTCGGACAGGAGGTCTCTGT, the sensor-assay potency score (higher = more potent) is -0.635.

The sequence TTCTCGGAGTTCCTCTTGCGTA returned a sensor-assay potency score (higher = more potent) of -1.4. Still for that read-out and setting: to TTTGCTTGCTCCAGCTCTCTGA belongs -0.321.

The target in another experiment is NDUFA7. The experiment is described as above. To be noted: shRNA.
TAGCGTAGCTGCAGCTTCCCCT gave a sensor-assay potency score (higher = more potent) of -0.864.

In turn, TCTCCTGGTAGCGTAGCTGCAG gave a sensor-assay potency score (higher = more potent) of -1.09. In the case of AGGAGCTGGAGTCACCGCCTTC, the sensor-assay potency score (higher = more potent) was -1.6. Consider TACAGCAGAGCTCTCTGCTGGC, for which the sensor-assay potency score (higher = more potent) is -0.355. ATTGTTGGAGAGCTTGTGGCTA gave a sensor-assay potency score (higher = more potent) of -0.402. Sequence TAAAACTAGAAGTGATACCTGA showed a sensor-assay potency score (higher = more potent) of 0.222.

The sequence TCTCAGTGGCAGCTACAGCAGA registered a sensor-assay potency score (higher = more potent) of -0.927. AATTAGGTCACATTCTCCCTGG: the sensor-assay potency score (higher = more potent) was -0.0171. The sequence TCGCTTGGAGATCTCCTGGTAG showed a sensor-assay potency score (higher = more potent) of -0.223. TTGTTGGAGAGCTTGTGGCTAG returned a sensor-assay potency score (higher = more potent) of -0.163. TTCGCTTGGAGATCTCCTGGTA showed a sensor-assay potency score (higher = more potent) of 0.453. As to TTGTGGCTAGGACCCACAGGGA, the sensor-assay potency score (higher = more potent) was -1.83.
Further: reference of the scale not given here.
